# According to PubChem BioAssay (NCI):
# The panel holds about 79,000 compounds, 15% with a hit somewhere; the sample as a whole holds those more often. Values without a mark were called inactive. Calls of active or inactive are those of the source. Cut-off read from the data, not from the text of the source: active = growth inhibition above about 70%; inactive = the rest.
# Columns and labels:
# [1] = NCI Yeast Anticancer Drug Screen. Data for the rad52 strain (AID 147);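 note: 0% = growth of vehicle-treated control cultures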; details: S. cerevisiae rad52 mutant growth inhibition, stronger effect = higher value
# Method in brief: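 DNA repair-defective yeast; compound exposure; growth scored against vehicle controls.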
# [2] = NCI Yeast Anticancer Drug Screen. Data for the wt1 strain (AID 149);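 note: 0% = growth of vehicle-treated wt1 cultures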; details: S. cerevisiae wt1 strain (SPY 50644) growth inhibition, stronger effect = higher value
# Method in brief: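 wt1 yeast, compound-treated; % growth inhibition vs vehicle control.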
# [3] = NCI Yeast Anticancer Drug Screen. Data for the rad50EPP+ strain (AID 151);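 note: 0% = growth of vehicle-treated control cultures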; details: S. cerevisiae rad50 mutant strain, stronger effect = higher value
# Method in brief: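 rad50EPP+ yeast treated with test compounds. Readout: growth vs vehicle control.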
# [4] = NCI Yeast Anticancer Drug Screen. Data for the rad50 strain (AID 155);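 note: 0% = growth of vehicle-only cultures of the same strain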; details: S. cerevisiae rad50 strain growth inhibition, stronger effect = higher value
# Method in brief: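 Genetically altered yeast (DNA repair pathway); compound treatment; growth inhibition vs vehicle ctrl.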
# [5] = NCI Yeast Anticancer Drug Screen. Data for the mec2-1 strain (AID 157); details: S. cerevisiae mec2-1 strain, stronger effect = higher value
# Method in brief: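 Growth inhibition is read against vehicle-treated controls after compound exposure of the mec2-1 yeast strain, which is defective in DNA damage repair or cell cycle control.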
# [6] = NCI Yeast Anticancer Drug Screen. Data for the rad14 strain (AID 159);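 note: 0% = growth of vehicle-treated control cultures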; details: S. cerevisiae rad14 strain growth inhibition, stronger effect = higher value
# Method in brief: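 Test compounds were applied to a repair-deficient yeast strain. Its growth was then compared with that of cultures given vehicle alone, and inhibition was expressed relative to those controls.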
# [7] = NCI Yeast Anticancer Drug Screen. Data for the sgs1 mgt1 strain (AID 161);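 note: 0% = growth of cultures given vehicle only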; details: S. cerevisiae sgs1 mgt1 strain, stronger effect = higher value
# Method in brief: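 Percent growth inhibition was derived by comparing compound-exposed mutant yeast with vehicle-exposed cultures. The strain carries alterations in DNA damage repair.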
# [8] = NCI Yeast Anticancer Drug Screen. Data for the CLN2oe strain (AID 163);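 note: 0% = growth of vehicle-only control cultures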; details: S. cerevisiae CLN2oe strain, stronger effect = higher value
# Method in brief: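 Compound-treated yeast; growth vs vehicle ctrl = % inhibition. Genetically altered strain (cell-cycle control).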
# [9] = NCI Yeast Anticancer Drug Screen. Data for the cln2 rad14 strain (AID 165);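 note: 0% = growth equal to vehicle treated cultures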; details: S. cerevisiae cln2 rad14 strain, stronger effect = higher value
# Method in brief: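 Growth inhibition, relative to vehicle-treated controls, is the read-out. The test organism is a yeast strain with defined genetic alterations, cln2 rad14.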
# [10] = NCI Yeast Anticancer Drug Screen. Data for the bub3 strain (AID 167); details: S. cerevisiae bub3 mutant strain, stronger effect = higher value
# Method in brief: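 Yeast carrying a defined mutation is treated with each compound, and growth is compared with that of vehicle-exposed cells to give inhibition.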
# [11] = NCI Yeast Anticancer Drug Screen. Data for the mlh1 strain (AID 171);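 note: 0% = growth of vehicle-treated control cultures of the same strain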; details: S. cerevisiae mlh1 strain growth inhibition, stronger effect = higher value
# Method in brief: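 Compounds are applied to a genetically altered yeast strain, and its growth is compared with that of vehicle-treated cultures to give percent inhibition.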
# [12] = NCI Yeast Anticancer Drug Screen. Data for the sgs1 strain (AID 173);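 note: 0% = growth of vehicle-only control cultures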; details: S. cerevisiae sgs1 mutant, stronger effect = higher value
# Method in brief: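 Compounds applied to genetically altered yeast; growth compared with vehicle-treated cultures to give % inhibition.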
# [13] = NCI Yeast Anticancer Drug Screen. Data for the mlh1 rad18 strain (AID 175); details: S. cerevisiae mlh1 rad18 strain growth inhibition, stronger effect = higher value
# Method in brief: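 Cells of a genetically altered yeast strain, deficient in DNA damage repair, were treated with compound. Their growth was then compared with that of vehicle-treated cultures to give inhibition.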
# [14] = NCI Yeast Anticancer Drug Screen. Data for the rad18 strain (AID 177); details: S. cerevisiae rad18 mutant growth inhibition, stronger effect = higher value
# Method in brief: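 Compounds are applied to a repair-deficient yeast strain, and growth is compared with that of vehicle-treated cultures to give percent inhibition.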
# [15] = at 5.0 µM (retest, dose inferred, filed as 0.5)
# [16] = at 50.0 µM (retest, dose inferred, filed as 5.0)
compound,measurement,setting,value
CCCCCCCCCCCCCCCCCCNC(=S)/N=C\C1=C(O)c2ccccc2C1=O,growth inhibition,[1]; at 1.2 µM,17%
same,growth inhibition,[1]; at 3.7 µM,4%
same,growth inhibition,[1]; at 11.0 µM,12%
same,growth inhibition,[1]; at 33.0 µM,17%
same,growth inhibition,[1]; at 100.0 µM,19%
same,growth inhibition,[2]; at 1.2 µM,-44%
same,growth inhibition,[2]; at 3.7 µM,-2%
same,growth inhibition,[2]; at 11.0 µM,-5%
same,growth inhibition,[2]; at 33.0 µM,-5%
same,growth inhibition,[2]; at 100.0 µM,-3%
same,growth inhibition,[3]; at 1.2 µM,-6%
same,growth inhibition,[3]; at 3.7 µM,7%
same,growth inhibition,[3]; at 11.0 µM,26%
same,growth inhibition,[3]; at 33.0 µM,42%
same,growth inhibition,[3]; at 100.0 µM,60%
same,growth inhibition,[4]; at 1.2 µM,-1%
same,growth inhibition,[4]; at 3.7 µM,0%
same,growth inhibition,[4]; [15],5%
same,growth inhibition,[4]; at 11.0 µM,0%
same,growth inhibition,[4]; at 33.0 µM,4%
same,growth inhibition,[4]; [16],86% (active)
same,growth inhibition,[4]; at 50.0 µM,60%
same,growth inhibition,[4]; at 100.0 µM,9%
same,growth inhibition,[5]; at 1.2 µM,-3%
same,growth inhibition,[5]; at 3.7 µM,-1%
same,growth inhibition,[5]; [15],-16%
same,growth inhibition,[5]; at 11.0 µM,-5%
same,growth inhibition,[5]; at 33.0 µM,2%
same,growth inhibition,[5]; [16],37%
same,growth inhibition,[5]; at 50.0 µM,36.7%
same,growth inhibition,[5]; at 100.0 µM,2%
same,growth inhibition,[6]; at 1.2 µM,0%
same,growth inhibition,[6]; at 3.7 µM,3%
same,growth inhibition,[6]; at 11.0 µM,7%
same,growth inhibition,[6]; at 33.0 µM,10%
same,growth inhibition,[6]; at 100.0 µM,11%
same,growth inhibition,[7]; [15],-13%
same,growth inhibition,[7]; [16],18%
same,growth inhibition,[7]; at 50.0 µM,71% (active)
same,growth inhibition,[8]; at 1.2 µM,-10%
same,growth inhibition,[8]; at 3.7 µM,-7%
same,growth inhibition,[8]; at 11.0 µM,-5%
same,growth inhibition,[8]; at 33.0 µM,-13%
same,growth inhibition,[8]; at 100.0 µM,-4%
same,growth inhibition,[9]; [15],33%
same,growth inhibition,[9]; [16],-10%
same,growth inhibition,[9]; at 50.0 µM,25.7%
same,growth inhibition,[10]; at 1.2 µM,-5%
same,growth inhibition,[10]; at 3.7 µM,-9%
same,growth inhibition,[10]; [15],-2%
same,growth inhibition,[10]; at 11.0 µM,-4%
same,growth inhibition,[10]; at 33.0 µM,-3%
same,growth inhibition,[10]; [16],84% (active)
same,growth inhibition,[10]; at 50.0 µM,69.7%
same,growth inhibition,[10]; at 100.0 µM,52%
same,growth inhibition,[11]; at 1.2 µM,-1%
same,growth inhibition,[11]; at 3.7 µM,-1%
same,growth inhibition,[11]; at 11.0 µM,-3%
same,growth inhibition,[11]; at 33.0 µM,-2%
same,growth inhibition,[11]; at 100.0 µM,-1%
same,growth inhibition,[12]; at 1.2 µM,0%
same,growth inhibition,[12]; at 3.7 µM,6%
same,growth inhibition,[12]; at 11.0 µM,13%
same,growth inhibition,[12]; at 33.0 µM,15%
same,growth inhibition,[12]; at 100.0 µM,30%
same,growth inhibition,[13]; [15],-13%
same,growth inhibition,[13]; [16],63%
same,growth inhibition,[13]; at 50.0 µM,53%
same,growth inhibition,[14]; at 1.2 µM,8%
same,growth inhibition,[14]; at 3.7 µM,11%
same,growth inhibition,[14]; at 11.0 µM,22%
same,growth inhibition,[14]; at 33.0 µM,30%
same,growth inhibition,[14]; at 100.0 µM,26%
